Sampled rows, rich in hits. Any-hit rate of the full collection: about 4.3%.
Peg3 promoter: Peg3 promoter activity inhibition | inhibition, % at 20 µM | HeLa PEG-Prom luciferase reporter, luminescence, overnight | AID 588405 | actives 1.7% (n = 360,000);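 active = inhibition of at least 50% at 20 µM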
MITF TRPM1 inh: inhibitors of MITF-driven TRPM1 promoter in melanoma cells; actives 0.83% (n = 330,000); SK-MEL-5 TRPM1 promoter luciferase, 24 h; inhibition, % at 12.5 µM; AID 488899;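 active = mean inhibition across replicates of 60% or more, whatever share of single replicates reaches that level; inconclusive = some that reach 60%, reason not given; inactive = mean inhibition across replicates below 60%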
KKLEB cytotox: reduces viability of KKLEB cystic fibrosis airway cells. KKLEB CF airway cells viability, ATPlite luminescence, overnight; hits give low values; cells stimulated with P. aeruginosa culture filtrate. activity change (cytotoxicity), % at 5 µM. actives 0.36% (n = 360,000);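 active = corrected activity change at or below -50% at 5 µM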
CHOP inhibitor: CHOP inhibition in unfolded protein response; CHO-K1 CHOP-promoter luciferase, tunicamycin-induced, 15-18 h; inhibition, % at 10 µM; actives 3.8% (n = 220,000);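 active = compounds that reduced the stress-induced luciferase reporter signal by more than about 70% of percent inhibition, limit read from the data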
CF NFkB inh: inhibitors of cystic fibrosis induced NF-kB | KKLEB NF-kB-GFP reporter, PAF-induced, GFP fluorescence overnight | inhibition, % at 5 µM | actives 0.86% (n = 360,000) | AID 588850;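 active = at least 50% inhibition at 5 µM, scaled per plate between neutral and stimulator controls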;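 note: PAF is a Pseudomonas aeruginosa culture filtrate used as stimulus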
HIF-2a block: inhibitors of HIF-2a; 786-0 RCC cells HIF-2a reporter, luciferase luminescence, overnight; inhibition, % at 18.8 µM; actives 0.72% (n = 360,000); AID 624352;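 active = inhibition of the luminescence signal of 40% or more relative to plate controls, in a single-dose primary screen at 18.75 µM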
Large screens that a line does not name were inactive.

O=C(CC(NC(=O)C(F)(F)F)c1ccccc1)Nc1nnc(CCc2ccccc2)s1 (stereo unspecified)	CHOP inhibitor 94
Cc1ccc(C2/C(=C(/O)c3cnn(-c4ccccc4)c3C)C(=O)C(=O)N2CCCN2CCOCC2)o1 (stereo unspecified)	none (no result: Peg3 promoter, MITF TRPM1 inh, KKLEB cytotox, CF NFkB inh, HIF-2a block)
CCn1c(=O)c(C(=O)NNC(=O)c2ccccc2)c(O)c2ccccc21	none (no result: CHOP inhibitor)
Nc1ncnc2c1nc(Sc1ccc(Cl)cc1)n2C1OC2COP(=O)(O)O[C@@H]2[C@@H]1O (stereo partly specified)	none (no result: Peg3 promoter, MITF TRPM1 inh, KKLEB cytotox, CF NFkB inh, HIF-2a block)
CCc1ccc(C(=O)Nc2nc(C)cs2)s1	HIF-2a block 56 (no result: CHOP inhibitor)
COc1ccc(C(c2c[nH]c3ccccc23)c2c[nH]c3ccccc23)cc1O	CHOP inhibitor 75
CC(C)NC(=O)C1CCN(C(=O)c2cc3sccc3n2Cc2ccc(F)cc2)CC1	none
COc1ccccc1NC(=O)CSc1c2c(nc3ccccc13)CCC2	none
Cc1ccc(C(C(=O)NC2CCCC2)N(Cc2ccc(F)cc2)C(=O)c2csnn2)o1 (stereo unspecified)	CHOP inhibitor 70.8
CCOC(=O)c1sc(NC(=O)c2ccc(CC)s2)nc1C	CHOP inhibitor 71
COC(=O)c1c(-c2c(Cl)cccc2Cl)noc1NC(=O)NN1CCCCC1	none
COc1ccc(NC(=O)C(c2ccc(C#N)cc2)n2c(=O)c(-c3cc4ccccc4[nH]3)nc3ccccc32)cc1 (stereo unspecified)	none (no result: Peg3 promoter, MITF TRPM1 inh, KKLEB cytotox, CHOP inhibitor, CF NFkB inh)
O=C(Nc1ccccc1F)Nc1ccccc1OC(F)F	none
O=C(CN1CCN(Cc2ccccc2)CC1)Nc1cccc(C(F)(F)F)c1	none
C=CCNC1=C(Cl)C(=O)c2ccccc2C1=O	MITF TRPM1 inh 63
Cc1cccc(-c2nc(=S)c3c(o2)CCCC3)c1	CHOP inhibitor 77
O=C(C1CCC1)N1CCN(c2cccc(C(F)(F)F)c2)CC1	none (no result: CHOP inhibitor)
Nc1nc(Cl)nc(N(c2ccccc2)c2ccccc2)n1	none
Cc1nn(CC(=O)Nc2ccc(S(N)(=O)=O)cc2)c(=O)c2ccccc12	none (no result: CHOP inhibitor)
Cc1cccc(Oc2ccccc2NC(=O)C2=COCCO2)c1	none (no result: CHOP inhibitor)
Oc1c(Cl)cc(CN2CCCCC2)c2cccnc12	MITF TRPM1 inh 64 (no result: CHOP inhibitor)
Cc1ccc(NC(=O)C(C)N2C(=O)c3ccccc3C2=O)cc1S(=O)(=O)N1CCOCC1 (stereo unspecified)	none
COc1ccc(-c2cc(C(F)(F)F)nc(SCC(N)=O)n2)cc1	none
COc1ccc(N2CCc3c(C)nc4c(OC)cc(OC)cc4c32)cc1	Peg3 promoter 73.6
Cc1ccc(NC(=O)Cn2cnc3c(=O)n(C)c(=O)n(C)c32)c(C)c1	none
Cc1cc(C)c(S(=O)(=O)c2c(C)cccc2C)c(OCC(C)C)n1	CHOP inhibitor 74
Cc1ccc(NC(=O)C2CCN(S(=O)(=O)c3c(C)noc3/C=C/c3ccco3)CC2)nc1	MITF TRPM1 inh 72
CCOC(=O)c1ccc(N2C(=O)CC(N3CCC(Nc4ccc(F)cc4)CC3)C2=O)cc1 (stereo unspecified)	CHOP inhibitor 84
O=C(Nc1ccc(Br)cc1)c1ccc(N2C(=O)C3CCCCC3C2=O)cc1 (stereo unspecified)	none (no result: CHOP inhibitor)
CC[C@]12c3[nH]c4ccc(Cl)cc4c3CCN1C(=O)[C@@H](CC(=O)NCc1ccc(OC)c(OC)c1)C[C@@H]2C(=O)N1CCN(C(=O)C2CC2)CC1	none (no result: CHOP inhibitor)
Cc1ccc(S(=O)(=O)c2c(N)n(Cc3ccco3)c3nc4ccccc4nc23)cc1	CHOP inhibitor 74
c1cc2c3c(cccc3c1)NC1(CCCCC1)N2	none
CCC(C)(C(=O)NC1CCCCC1)N(C(=O)C1CCC(=O)N1)c1ccc(C)cc1 (stereo unspecified)	CHOP inhibitor 71
Cc1ccc(-n2c(C)nnc2SCC(=O)NC2CCCC2)cc1	none (no result: CHOP inhibitor)
CNc1nc(-c2ccc3c(c2)CCN3C(=O)CC(C)(C)C)c(C)s1	none (no result: MITF TRPM1 inh)
COc1ccc(Cl)cc1-c1cc(C(=O)Nc2ccc(C)c(NS(C)(=O)=O)c2)[nH]n1	Peg3 promoter 69 (no result: MITF TRPM1 inh, CHOP inhibitor)
CC(C)N(C(=O)COC(=O)c1ccccc1C(=O)c1ccc(Cl)c([N+](=O)[O-])c1)C(C)C	Peg3 promoter 73.5
Cc1ccc(NC(=O)CSc2nc3ccccc3c(=O)n2CCCN2CCCCC2)cc1C	Peg3 promoter 55, MITF TRPM1 inh 70
O=C(CSc1nnc(NC(=O)c2cccc(Cl)c2)s1)NCC1CCCO1 (stereo unspecified)	none (no result: CHOP inhibitor)
CN(C)c1ccc2c(c1)Sc1cc(N(C)C)ccc1N2C(=O)c1ccccc1	none
O=C(Cn1ncc2c([nH]c3ccccc32)c1=O)NCC1CCN(Cc2ccccc2F)CC1	none (no result: CHOP inhibitor)
Cc1cc(N(C)C)ccc1N=Nc1ccc2ncccc2c1	none
CCOc1ccccc1OCCOc1ccccc1CC	CHOP inhibitor 76
CC(C)CC(N)c1csc(Nc2ccc(C(=O)NCCO)cc2)n1 (stereo unspecified)	none (no result: MITF TRPM1 inh, CHOP inhibitor)
CC(/C=C/c1ccc(N(C)C)cc1)=N/N=C1/NC(=O)CC(C(=O)Nc2ccc(Cl)cc2)S1 (stereo unspecified)	CHOP inhibitor 71
CCc1nnc(NC(=O)CSc2nc(-c3ccccc3)cc(-c3ccc(F)cc3)c2C#N)s1	CHOP inhibitor 84
CC(=O)OC1CCC2C3CCC4OC(=O)CCC4C3CCC12C (stereo unspecified)	none (no result: CHOP inhibitor)
C=C(C)C1CC=C(C)/C(=N/NC(=O)COc2ccc(C)cc2)C1 (stereo unspecified)	CHOP inhibitor 70.3
O=C(O)CCn1c(=O)[nH]c(=O)n(CCC(=O)O)c1=O	Peg3 promoter 89
Clc1nccnc1N/N=C/c1ccc(Br)cc1	none (no result: CHOP inhibitor)
CC(C)(C)c1csc(NC(=O)Cc2cccs2)n1	none
Cc1cccc(NC(=O)/C(C#N)=C/c2cn(CC(=O)NCc3ccco3)c3ccccc23)c1	Peg3 promoter 60, KKLEB cytotox -63, CF NFkB inh 60
CC1CC(C)CN(C(=O)/C=C/c2ccc([N+](=O)[O-])s2)C1 (stereo unspecified)	MITF TRPM1 inh 82
O=[N+]([O-])c1ccc2c(c1)N([O-])C1(CCCCC1)[N+]2=O	CHOP inhibitor 95.3 (no result: Peg3 promoter, MITF TRPM1 inh, KKLEB cytotox, CF NFkB inh, HIF-2a block)
Cc1ccc(-c2csc(N3CCC(C(N)=O)(N4CCCCC4)CC3)n2)cc1	CHOP inhibitor 82 (no result: MITF TRPM1 inh)
CCOC(=O)c1ccc(NC(=O)C(=O)NCc2ccc(/C=C(/C#N)C(=O)NCCOC)o2)cc1	CHOP inhibitor 71.8
CCc1nnc(NC(=O)c2ccc(S(=O)(=O)N(C)Cc3ccccc3)cc2)o1	none (no result: CHOP inhibitor)
COc1ccc(/C=C2\SC(=S)N(Cc3cccnc3)C2=O)cc1C	CHOP inhibitor 88
